# Tested on: GRK7
# Conditions: concentration: 1 μM, replicates: in singlicate; n = 1
# 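Also: KINOMEscan kinase panel screen.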
row,Compound,%Inh
1,C[C@@H]1CC[C@H](C(=O)NC2CCCCC2)CN1c1cc(-c2ccc3c(N)n[nH]c3c2)nc(N)n1 [GSK2291363],0%
2,Cc1nc(N(C)[C@H]2CN(C(=O)CC#N)CC[C@H]2C)c2cc[nH]c2n1,0%
3,Nc1nccc2scc(-c3ccc4c(c3)CCN4C(=O)Cc3ccccc3)c12 [GSK2576924],0%
4,COc1cc(OC)cc(-c2cc3cnc(N)nc3nc2NC(=O)NC(C)(C)C)c1,9%
5,O=C(Nc1n[nH]c2cc(-c3ccccc3F)ccc12)C1CC1 [SB-733371],0%
6,CCCNC(=O)Nc1ccc(Oc2ncnc3ccn(C)c23)cc1,29%
7,COc1cc2ncn(-c3cc(OCc4ccncc4Br)c(C(N)=O)s3)c2cc1OC [GW854278],4%
8,Cc1nn2c(=O)cc(N3CCOCC3)nc2n1Cc1cccc(Cl)c1Cl [GSK2342769],0%
9,Cc1c(Cn2c(C)nn3c(=O)cc(N4CCO[C@H](C)C4)nc23)cccc1C(F)(F)F [GSK2373690],0%
10,COc1cc2nccc(Nc3ccc(OCc4ccc(NC(C)=O)cc4)cc3)c2cc1OC.Cl [GW440135],4%
11,Cc1cccc(-c2nc(Nc3ccc4c(cnn4C)c3)c3ccccc3n2)n1 [GW876731],15%
12,CCCC(=O)Nc1n[nH]c2ncc(-c3cccc4ccccc34)cc12 [SB-642057],0%
13,FC(F)(F)c1ccc(-c2ncn(CCCN3CCOCC3)c2-c2ccncc2)cc1 [SB-217780],0%
14,OCCCNc1nccc(-c2c(-c3cccc(C(F)(F)F)c3)nn3cc(C(F)(F)F)ccc23)n1 [GW630813],0%
15,COc1cc(Nc2nccc(N3CCC(NC(=O)C4COc5ccccc5O4)C3)n2)cc(OC)c1OC (centres unmarked) [GSK1379761],0%
16,CCc1ccc(-c2ccc3c(c2)-c2nn(C)cc2S(=O)(=O)N3C)cc1,0%
17,COc1cc(Nc2nccc(N3CCC(NC(=O)C(C)c4ccc(Cl)cc4)C3)n2)cc(OC)c1OC (centres unmarked) [GSK1379757],0%
18,CCS(=O)c1ccc(-c2coc3ccc(-c4nnc(C)o4)cc23)cc1 (centres unmarked),19%
19,O=C1NC(=O)C(c2ccccc2)=C1Nc1cccc(O)c1 [SB-390534],0%

row,Compound,%Inh
1,COc1cccc(-n2cnc3c(N)ncnc32)c1 [SKF-97416],27%
2,COc1cc2ncn(-c3cc(OCc4ccncc4)c(C(N)=O)s3)c2cc1OC [GSK336313],0%
3,COC(=O)c1c(-c2ccccc2)c2cc(Br)ccc2c(=O)n1Cc1ccc(S(C)(=O)=O)cc1,35%
4,Nc1ncnc2c1ncn2-c1cccc(F)c1 [SKF-97560],4%
5,Nc1n[nH]c2nnc(-c3ccccc3)c(-c3ccccc3)c12 [GW554060],0%
6,Cc1ccc(-c2ccc3c(ccc4sc5c(c43)NC[C@@H](C)N=C5N(C)C)n2)cn1,0%
7,COc1cc2ncn(-c3cc(OCc4ccc(S(C)(=O)=O)cc4)c(C(N)=O)s3)c2cc1OC [GW869979],0%
8,Cl.NS(=O)(=O)c1cccc(Nc2cc(-c3ccc(F)cc3)n[nH]2)c1 [GW824645],0%
9,COc1cccc(C2=C(N(C)c3ccccc3)C(=O)NC2=O)c1 [SB-334865],0%
10,CCn1c(-c2ccoc2)nc2cnccc21 [SB-733887],93.9%
11,COc1cc2nccc(Nc3cccc(Oc4ccccc4)c3)c2cc1OC.Cl [GW284543],0%
12,CCC(=O)c1c(-c2ccccc2)c2cc(Cl)ccc2c(=O)n1Cc1cc(S(C)(=O)=O)n(CC(N)=O)n1,0%
13,CCn1c(-c2nonc2N)nc2ccccc21 [SB-693162/GW549034],25%
14,CN(C)c1cc(-c2ccc3c(N)n[nH]c3c2)nc(N)n1 [GSK2219329],0%
15,Cc1ccccc1COc1cc(-n2cnc3cc(Cl)ccc32)sc1C(N)=O [GW813349],0%
16,Cl.c1ccc(Cn2cnc3cc(Nc4ncnc5ccccc45)ccc32)cc1 [GW272142],0%
17,Nc1ncnc2c1ncn2-c1cccc2ccccc12 [SKF-97184],4%
18,COc1ccc(CNC(=O)NC2CCN(c3ccnc(Nc4ccc(F)cc4)n3)C2)cc1 (centres unmarked) [GSK1379706],0%

# Tested on: GSK3A
# Conditions: concentration: 1 μM, replicates: in singlicate; n = 1
row,Compound,%Inh
1,C[C@@H]1CC[C@H](C(=O)NC2CCCCC2)CN1c1cc(-c2ccc3c(N)n[nH]c3c2)nc(N)n1 [GSK2291363],5%
2,Cc1nc(N(C)[C@H]2CN(C(=O)CC#N)CC[C@H]2C)c2cc[nH]c2n1,9%
3,Nc1nccc2scc(-c3ccc4c(c3)CCN4C(=O)Cc3ccccc3)c12 [GSK2576924],11%
4,COc1cc(OC)cc(-c2cc3cnc(N)nc3nc2NC(=O)NC(C)(C)C)c1,0%
5,O=C(Nc1n[nH]c2cc(-c3ccccc3F)ccc12)C1CC1 [SB-733371],24%
6,CCCNC(=O)Nc1ccc(Oc2ncnc3ccn(C)c23)cc1,0%
7,COc1cc2ncn(-c3cc(OCc4ccncc4Br)c(C(N)=O)s3)c2cc1OC [GW854278],7%
8,Cc1nn2c(=O)cc(N3CCOCC3)nc2n1Cc1cccc(Cl)c1Cl [GSK2342769],10%
9,Cc1c(Cn2c(C)nn3c(=O)cc(N4CCO[C@H](C)C4)nc23)cccc1C(F)(F)F [GSK2373690],13%
10,COc1cc2nccc(Nc3ccc(OCc4ccc(NC(C)=O)cc4)cc3)c2cc1OC.Cl [GW440135],0%
11,Cc1cccc(-c2nc(Nc3ccc4c(cnn4C)c3)c3ccccc3n2)n1 [GW876731],18%
12,CCCC(=O)Nc1n[nH]c2ncc(-c3cccc4ccccc34)cc12 [SB-642057],87%
13,FC(F)(F)c1ccc(-c2ncn(CCCN3CCOCC3)c2-c2ccncc2)cc1 [SB-217780],0%
14,OCCCNc1nccc(-c2c(-c3cccc(C(F)(F)F)c3)nn3cc(C(F)(F)F)ccc23)n1 [GW630813],0%
15,COc1cc(Nc2nccc(N3CCC(NC(=O)C4COc5ccccc5O4)C3)n2)cc(OC)c1OC (centres unmarked) [GSK1379761],0%
16,CCc1ccc(-c2ccc3c(c2)-c2nn(C)cc2S(=O)(=O)N3C)cc1,30%
17,COc1cc(Nc2nccc(N3CCC(NC(=O)C(C)c4ccc(Cl)cc4)C3)n2)cc(OC)c1OC (centres unmarked) [GSK1379757],0%
18,CCS(=O)c1ccc(-c2coc3ccc(-c4nnc(C)o4)cc23)cc1 (centres unmarked),91.6%
19,O=C1NC(=O)C(c2ccccc2)=C1Nc1cccc(O)c1 [SB-390534],30%

row,Compound,%Inh
1,COc1cccc(-n2cnc3c(N)ncnc32)c1 [SKF-97416],0%
2,COc1cc2ncn(-c3cc(OCc4ccncc4)c(C(N)=O)s3)c2cc1OC [GSK336313],15%
3,COC(=O)c1c(-c2ccccc2)c2cc(Br)ccc2c(=O)n1Cc1ccc(S(C)(=O)=O)cc1,0%
4,Nc1ncnc2c1ncn2-c1cccc(F)c1 [SKF-97560],18%
5,Nc1n[nH]c2nnc(-c3ccccc3)c(-c3ccccc3)c12 [GW554060],91%
6,Cc1ccc(-c2ccc3c(ccc4sc5c(c43)NC[C@@H](C)N=C5N(C)C)n2)cn1,0%
7,COc1cc2ncn(-c3cc(OCc4ccc(S(C)(=O)=O)cc4)c(C(N)=O)s3)c2cc1OC [GW869979],3%
8,Cl.NS(=O)(=O)c1cccc(Nc2cc(-c3ccc(F)cc3)n[nH]2)c1 [GW824645],0%
9,COc1cccc(C2=C(N(C)c3ccccc3)C(=O)NC2=O)c1 [SB-334865],0%
10,CCn1c(-c2ccoc2)nc2cnccc21 [SB-733887],35%
11,COc1cc2nccc(Nc3cccc(Oc4ccccc4)c3)c2cc1OC.Cl [GW284543],5%
12,CCC(=O)c1c(-c2ccccc2)c2cc(Cl)ccc2c(=O)n1Cc1cc(S(C)(=O)=O)n(CC(N)=O)n1,6%
13,CCn1c(-c2nonc2N)nc2ccccc21 [SB-693162/GW549034],0%
14,CN(C)c1cc(-c2ccc3c(N)n[nH]c3c2)nc(N)n1 [GSK2219329],0%
15,Cc1ccccc1COc1cc(-n2cnc3cc(Cl)ccc32)sc1C(N)=O [GW813349],17%
16,Cl.c1ccc(Cn2cnc3cc(Nc4ncnc5ccccc45)ccc32)cc1 [GW272142],0%
17,Nc1ncnc2c1ncn2-c1cccc2ccccc12 [SKF-97184],8%
18,COc1ccc(CNC(=O)NC2CCN(c3ccnc(Nc4ccc(F)cc4)n3)C2)cc1 (centres unmarked) [GSK1379706],23%
